The values below come from PubChem BioAssay (NCI).

What all share (assay): NCI-60 one-dose screen, 48 h (100 = growth as untreated, 0 = no growth, -100 = all killed)
What all share (conditions): 10 µM unless noted

For assay [1], the system named is NCI-H23 lung.
Assay [2] has as its system NCI-H226 lung.
Assay [3] has as its system NCI-H322M lung.
The subject of assay [4] is HOP-62 NSCLC.
For assay [5], the system named is NCI-H460 lung.
Assay [6] has as its system HOP-92 NSCLC.
For assay [7], the system named is NCI-H522 lung.
The test system of assay [8] is A549/ATCC NSCLC.
Assay [9] relates to 786-0 renal.
Assay [10] relates to COLO 205 colon.
The test system of assay [11] is DU-145 prostate.
Assay [12] concerns K-562 leukemia.
Assay [13] concerns MALME-3M melanoma.
Assay [14] relates to MDA-MB-231 breast.
Assay [15] deals with RXF 393 renal.
Assay [16] has as its system SF-268 CNS.
Assay [17] has as its system SF-295 CNS.
Assay [18] relates to SF-539 CNS.
Assay [19] concerns UACC-257 melanoma.
The subject of assay [20] is M14 melanoma.

Molecules are shown by their SMILES. Compounds without any hit were thinned out: in the full panel of roughly 83,000, 20% have a hit.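 Testing used 96-well plates and a 48-hour single-concentration exposure. Example: -40 means 40% of the starting cells died.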 Unmarked numbers belong to inactive results. Active and inactive are the calls of the source. How the source made its calls: active means growth percent below 10; inactive means the rest.

With `COc1cc(C2CC(c3ccc(Nc4nc(Nc5ccc(Cl)cc5)nc(Nc5ccc(Cl)cc5)n4)cc3)=NN2C(C)=O)cc(OC)c1OC` (stereo not given), the growth in assay [1] is 83.3%; in assay [2], 104%; in assay [3], 106%; in assay [4], 105%; in assay [5], 106%; in assay [6], -3.51% (active). For the same compound, the growth in assay [7] is 86.8%; in [8] it was 91.1%; in [9] it was 90.6%; in assay [10], 97.9%; in assay [11], 115%; in assay [12] it was 73.5%. The growth in [13] was 99.2%; in [14] it was 102%; in assay [15], 92.4%; in assay [16] it was 106%; in [17], 102%; in assay [18], 98.7%. The figures for the growth in assay [19] and in assay [20] were 103% and 102%, respectively.
Turning to `O=C(/C=C/c1cccc(Cl)c1)c1ccc(Nc2nc(Nc3ccc(F)cc3)nc(Nc3ccc(Cl)cc3)n2)cc1`, the growth is 97.9% in [1]; 118% in assay [2]; 96.6% in assay [3]; 91.9% in assay [4]; 143% in assay [5]; 72.9% in assay [6]. Further, the growth in assay [7] was 102%; in [8] it was 87.1%; in assay [9], 99.1%; in [10], 108%; in [11], 162%; in [12] it was 79.7%. The growth in assay [13] is 108%; in assay [14] it was 110%; in [15], -9.73% (active); in assay [16], 163%; in assay [17] it was 61.9%; in assay [18] it was 142%. Besides, the growth in assay [19] was 100%; in assay [20] it was 94.9%.
On to `O=C(NNC(=O)c1ccc(NC(=O)c2ccccn2)cc1)Nc1ccc([N+](=O)[O-])cc1`, for which the growth in [1] is 106%; in assay [2], 94.2%; in assay [3], 95.7%; in [4], 96.1%; in assay [5] it was 107%; in [6] it was 96.7%. The growth is 100% in assay [7]; 100% in [8]; 96.5% in assay [9]; 114% in [10]; 106% in assay [11]; 107% in [12]. The growth in assay [13] is 98%; in assay [14] it was 103%; in assay [15] it was 99.9%; in assay [16] it was 95.5%; in assay [17], 98.9%; in assay [18], 60.9%. For the same compound, the results for the growth in assay [19] and in assay [20] were 106% and 100%, respectively.
`Cc1ccc(C)n1-c1ccccc1-n1c(C)ccc1C`: the growth in assay [1] is 107%; in assay [2] it was 97.8%; in [3] it was 99.9%; in [4], 112%; in assay [5] it was 105%; in assay [6] it was 92.4%. Besides, the growth in assay [7] was 96.5%; in [8], 101%; in [9] it was 101%; in assay [10] it was 114%; in assay [11] it was 111%; in [12], 101%. Besides, the growth in assay [13] is 120%; in assay [14], 90.8%; in [15], 109%; in [16], 98.6%; in assay [17], 92.9%; in [18] it was 104%. In addition, the growth is 103% in [19] and 112% in assay [20].
Take `COc1ccc(/C=N/C2=C(C#N)C(c3ccccc3)c3ccc4ccccc4c3O2)cc1` (stereo not given): the growth in assay [1] was 29.9%; in [2] it was 51.5%; in assay [3] it was 43.7%; in [4], 22%; in [5], 8.64% (active); in assay [6], 41.4%. The growth is -7.09% (active) in assay [7]; 16.8% in assay [8]; 24.4% in assay [9]; -26.3% (active) in [10]; 25.6% in [11]; 12.2% in assay [12]. Further, the growth is 43.6% in assay [13]; 18.7% in assay [14]; 26% in assay [15]; 46.5% in [16]; 9% (active) in assay [17]; -8.29% (active) in assay [18]. Besides, the values for the growth in assay [19] and in assay [20] were 48.4% and 2.72% (active), respectively.
With `CCOC(=O)c1c(NC(=O)c2ccc(Cl)cc2)sc2c(CN(C)C)c(O)ccc12`, the growth was 88% in assay [1]; 96.1% in assay [2]; 61.3% in assay [3]; 84.6% in [4]; 71.3% in assay [5]; 1.75% (active) in [6]. For the same compound, the growth was 76.5% in assay [7]; 69.6% in assay [8]; 69.8% in [9]; 5.48% (active) in assay [10]; 82% in [11]; 8.81% (active) in assay [12]. The growth is 51.6% in assay [13]; 56.4% in assay [14]; 64.2% in assay [15]; 78.5% in [16]; 83.5% in assay [17]; 56.7% in assay [18]. The growth in [19] was 2.24% (active); in [20], -18.4% (active).
Take `CCCOC(=O)Nc1nc2ccc(SCC(C)C)cc2s1`: the growth in assay [1] is 46.4%; in [2], 52.4%; in [3] it was 44.1%; in assay [4] it was 40.7%; in assay [5], 29.1%; in [6] it was 48.4%. The growth in assay [7] was 24.1%; in [8], 34.3%; in [9], 40.4%; in assay [10], 11.6%; in [11], 57.8%; in assay [12], 20.8%. Moreover, the growth in assay [13] is 38.7%; in assay [14], 62.7%; in assay [15] it was 28.2%; in [16], 52.7%; in assay [17], 32.4%; in assay [18], 26.9%. In addition, the growth was 58.7% in assay [19] and 34% in assay [20].
